PLK1 PBD inh: qHTS for Inhibitors of PLK1-PDB (polo-like kinase 1 - polo-box domain): Primary Screen | Serine/threonine-protein kinase PLK1 (Homo sapiens), P53350 | Plk1 PBD binding of FITC phosphopeptide, fluorescence polarization | Potency, µM, actives largely listed as inhibitors | 360,000 compounds, 2.8% hits | AID 720504, 2013; further: series mostly up to about 57 µM; nearly all actives have a fitted effect of over 65% in size
ALDH1A1 inh-1: qHTS Assay for Inhibitors of Aldehyde Dehydrogenase 1 (ALDH1A1); Aldehyde dehydrogenase 1A1 (Homo sapiens), P00352; Purified ALDH1A1, NADH fluorescence, propionaldehyde substrate; Potency, µM (highest dose often 75.3 µM), hits mostly inhibitors; 220,000 compounds, 7.3% hits; AID 1030, 2008; active means well fitted inhibition curve with a large enough effect, not every such curve was filed as active; inconclusive means small, poorly fitted or top-dose-only effect, or another doubt; inactive means no such curve, though single readings can be large or run the other way
RORg inh: qHTS for inhibitors of ROR gamma transcriptional activity; 310,000 compounds, 5.4% hits; Drosophila S2 Gal4-RORgamma UAS-luciferase reporter, 20 h; Nuclear receptor ROR-gamma (Mus musculus), P51450; AID 2551, 2010; Potency, µM (highest dose often 53.6 µM), hits mostly inhibitors; further: nearly all actives have a fitted effect of over 60% in size
Target sequence (P51450 whole entry, looked up, the tested form may be a part): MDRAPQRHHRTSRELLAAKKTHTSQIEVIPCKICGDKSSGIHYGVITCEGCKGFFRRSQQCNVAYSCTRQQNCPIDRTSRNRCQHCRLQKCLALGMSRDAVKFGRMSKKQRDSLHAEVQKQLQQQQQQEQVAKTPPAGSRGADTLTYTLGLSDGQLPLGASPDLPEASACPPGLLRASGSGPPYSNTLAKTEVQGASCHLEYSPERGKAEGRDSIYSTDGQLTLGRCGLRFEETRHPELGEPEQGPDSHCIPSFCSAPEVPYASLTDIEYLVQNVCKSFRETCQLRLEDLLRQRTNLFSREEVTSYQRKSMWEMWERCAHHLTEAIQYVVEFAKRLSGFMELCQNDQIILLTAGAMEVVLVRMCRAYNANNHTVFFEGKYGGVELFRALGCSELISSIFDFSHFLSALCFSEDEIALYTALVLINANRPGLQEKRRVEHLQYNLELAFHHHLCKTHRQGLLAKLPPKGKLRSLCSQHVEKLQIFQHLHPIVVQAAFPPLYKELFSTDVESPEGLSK
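Stably transfected Drosophila Schneider cells are the test system, with ROR gamma fused to Gal4 and luciferase under UAS control; luminescence is read after 20 hr of 700 uM copper sulfate induction at ambient temperature.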
Gal4-VP16 FLuc: VP16 counterscreen qHTS for inhibitors of ROR gamma transcriptional activity. Drosophila S2 Gal4-VP16 UAS-luciferase, luminescence, 20 h. Potency, µM (series often up to 53.6 µM), hits mostly inhibitors. 310,000 compounds, 3.5% hits. AID 2546, 2010;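 further: Gal4-VP16 expression switched on by copper sulfate through the metallothionein promoter; nearly all actives have a fitted effect of over 50% in size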
Sfp PPTase inh: qHTS Assay for Inhibitors of Bacillus subtilis Sfp phosphopantetheinyl transferase (PPTase); Potency, µM, actives largely listed as inhibitors; 4'-phosphopantetheinyl transferase ffp (Bacillus subtilis), Q9F4F7; AID 1490, 2009; Biochemical Sfp PPTase activity, qHTS; 310,000 compounds, 3.5% hits;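 further: the enzyme is Sfp with the accession as filed and its product quenches rhodamine fluorescence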
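Sfp 15 nM + cpd, 15 min RT; start w/ rhodamine-CoA 5 uM, BHQ-2-YbbR 12.5 uM (final); 50 mM Hepes pH 7.6, 10 mM MgCl2, 0.01% NP-40, 0.01% BSA; read 525/598 nm at 0 and 30 min.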
ALDH1A1 inh-2: Inhibitors of Aldehyde Dehydrogenase 1 (ALDH1A1): Followup Confirmation and Counterscreen; Potency, µM (doses to about 57.1 µM), actives largely listed as inhibitors; shares compounds with ALDH1A1 inh-1; purified ALDH1A1, NADH fluorescence, propionaldehyde/NAD+; 90 compounds, 90% hits; calls by dose curve
Sfp PPTase conf: Confirmation qHTS Assay for Inhibitors of Bacillus subtilis Sfp phosphopantetheinyl transferase (PPTase); shares compounds with Sfp PPTase inh; Sfp PPTase enzymatic assay, qHTS titration; Potency, µM (doses to about 114 µM), most hits filed as inhibitors; 380 compounds, 79% hits; AID 2701, 2010
Sfp PPTase gel: Gel-Based Assay for Inhibitors of Bacillus subtilis Sfp phosphopantetheinyl transferase (PPTase); shares compounds with Sfp PPTase inh; purified Sfp, gel-based phosphopantetheinylation read-out; AID 2707, 2010; Potency, µM, most hits filed as inhibitors; 210 compounds, 20% hits;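 active means potency below 100 µM; inconclusive means dose-dependent response but potency above 100 µM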;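 further: potency is an IC50 for inhibitors of Sfp transfer activity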
Of the large screens only hits and unclear results are named; the others gave an inactive call (follow-up assays come after a bar, where shown); ! = repeats disagree. In the library only some 12% were active in any assay of this set; here they are far more common. Unless noted, the call rests on the fitted dose curve; in most records, active means well fitted curve in the direction sought with a large enough effect; inconclusive means small, poorly fitted or top-dose-only effect, or another doubt; inactive means no such curve, though single readings can be large; an effect the other way counts as inactive or inconclusive.

C[C@H](Cc1ccc(O)c(O)c1)[C@@H](C)Cc1ccc(O)c(O)c1	ALDH1A1 inh-1 0.16µM (no result: PLK1 PBD inh, RORg inh, Gal4-VP16 FLuc, Sfp PPTase inh) | ALDH1A1 inh-2 2.2µM
Cc1ccc(C)c(-c2cc(C(=O)Nc3sc(C)c(C)c3C(N)=O)c3ccccc3n2)c1	none
CO/N=C(\C(=O)NC1C(=O)N2C(C(=O)OCOC(=O)C(C)(C)C)=C(/C=C\c3scnc3C)CSC12)c1csc(N)n1 (stereo not given)	ALDH1A1 inh-1 0.35µM (no result: PLK1 PBD inh) | ALDH1A1 inh-2 0.79µM
Oc1ccccc1OCc1nc2ccccc2s1	PLK1 PBD inh inconclusive, RORg inh inconclusive, Sfp PPTase inh inconclusive
Fc1ccc(NC(=S)Nc2ccccc2N2CCOCC2)cc1Cl	RORg inh inconclusive, Gal4-VP16 FLuc inconclusive
Oc1ccccc1CNc1cccc2cccnc12	ALDH1A1 inh-1 inconclusive, RORg inh inconclusive, Gal4-VP16 FLuc inconclusive, Sfp PPTase inh 7.9µM | Sfp PPTase conf 42µM
C=CCN1CCc2nc(N)sc2CC1	Sfp PPTase inh 56µM! | Sfp PPTase conf 59µM | Sfp PPTase gel inconclusive
CC(=O)OC[C@H]1O[C@@H](n2ccc(=O)[nH]c2=S)C(OC(C)=O)C1OC(C)=O (stereo not given in full)	none
Cc1ccc(S(=O)(=O)/C=C/C#N)cc1	ALDH1A1 inh-1 0.056µM, RORg inh 1.1µM, Gal4-VP16 FLuc 0.56µM, Sfp PPTase inh 2.8µM (no result: PLK1 PBD inh) | ALDH1A1 inh-2 0.063µM
COc1ccccc1N1CCN(C(=O)c2oc3cc(C)cc(C)c3c2C)CC1	Sfp PPTase inh 2µM | Sfp PPTase conf 47µM | Sfp PPTase gel inactive
Cn1cc(-c2nc3cnc(Oc4ccccc4)nc3n(C)c2=O)c2ccccc21	none (no result: PLK1 PBD inh)
Cc1ccc(S(=O)(=O)N2CCN(Cc3ccccc3)CC2)c(C)c1N(C)S(=O)(=O)c1ccccc1	none
COc1ccc(N(C(=O)c2ccncc2)S(=O)(=O)c2ccccc2)cc1	none (no result: ALDH1A1 inh-1)
CCOC(=O)C(=Cc1ccc(-n2cncn2)cc1)C(=O)OCC	PLK1 PBD inh inconclusive, RORg inh inconclusive
Cc1cc2nc(-c3cccc(Cl)c3)c(Cc3ccsc3)n2c(C)c1Br	none (no result: ALDH1A1 inh-1, RORg inh, Gal4-VP16 FLuc, Sfp PPTase inh)
C/C(CCC(=O)OC[C@@H]1O[C@H](C#Cc2ccccc2)C=C[C@@H]1Oc1ccc(C)cc1)=N/OC[C@@H](C)[C@H](OCc1ccccc1)C(C)C	none (no result: PLK1 PBD inh)
O=C(CC(Nc1ccc(F)cc1)C(=O)O)c1ccccc1 (stereo not given)	ALDH1A1 inh-1 inconclusive, RORg inh inconclusive, Gal4-VP16 FLuc inconclusive, Sfp PPTase inh 2.2µM | Sfp PPTase conf 15µM | Sfp PPTase gel inactive
O=C(CCNc1ccc(Cc2ccncc2)cc1)c1cccc([N+](=O)[O-])c1	PLK1 PBD inh inconclusive, ALDH1A1 inh-1 0.4µM, RORg inh inconclusive | ALDH1A1 inh-2 0.5µM
O=C(O)Cc1sc(Nc2ccc(Cl)cc2)nc1-c1cccs1	PLK1 PBD inh inconclusive, ALDH1A1 inh-1 1µM, Sfp PPTase inh 1.3µM | Sfp PPTase conf 59µM
CCCCOc1ccc(C(=O)CCN2CCCCC2)cc1	PLK1 PBD inh inconclusive, ALDH1A1 inh-1 0.045µM, RORg inh inconclusive, Gal4-VP16 FLuc 14µM | ALDH1A1 inh-2 0.79µM
COc1ccc(-n2c(Cc3cccs3)nnc2SCC(=O)Nc2ccc3c(c2)OCCO3)cc1	ALDH1A1 inh-1 2µM, RORg inh inconclusive | ALDH1A1 inh-2 0.56µM
CCN1CCc2nc(N)sc2C1	PLK1 PBD inh 4.2µM, Sfp PPTase inh 11µM | Sfp PPTase conf 12µM | Sfp PPTase gel inconclusive
Cc1nn(-c2ccccc2)c(N)c1Sc1ccccc1[N+](=O)[O-]	ALDH1A1 inh-1 inconclusive
C=CC1CO1 (stereo not given)	none (no result: PLK1 PBD inh, Sfp PPTase inh)

High-throughput results (PubChem BioAssay)
